Rows were chosen to be rich in hits. Some 2.3% of all compounds tested hit in one or more screens of this group.
Rin1 Abl inh = blocks binding of human Rin1 to Abl | 360,000 tested, 0.4% active | TR-FRET Rin1/Abl binding, biochemical | inhibition, % at 7.35 µM | P00519+Q13671; in the data active = inhibition above about 5%, passing the limit was not always enough
Calb FLC = affects C. albicans growth with fluconazole. C. albicans CaCi-2 (fluconazole-resistant clinical isolate) + fluconazole, Alamar Blue growth, 48 h. growth inhibition, % (test concentration not listed). 300,000 tested, 0.57% active. AID 1979;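 active = growth inhibition above about 58% in most replicates, limit read from the data, passing the limit was not always enough; inconclusive = exactly half the replicates above a set limit; inactive = most replicates below a set limit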;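 also: all wells also contain fluconazole at 8 µg/ml as a sub-toxic cotreatment; 0% = median of DMSO wells and 100% = median of geldanamycin control wells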
TPT1 inhibitor = C. albicans TPT1 enzyme inhibition; recombinant caTPT1, FP RNA substrate dephosphorylation; inhibition, % at 5 µM; 300,000 tested, 0.81% active; AID 1962;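 active = inhibition above the mean of all tested compounds plus 3 SD, set per screening campaign, cut at about 24% in these data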;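 also: plate controls were DMSO alone for no effect and ferristatin control at 100 nM for full effect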
IDE cell activ = IDE (human) activation, cell-based; P14735; HEK cells, FAbeta-B cleavage, fluorescence polarization; 0% vehicle, 100% cell-free pure enzyme wells; activation, % at 5.96 µM; 340,000 tested, 0.073% active; AID 493087;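 active = activation above the mean of all tested compounds plus 3 SD, set per screening campaign, cut at about 17% in these data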
Target sequence (P14735 whole entry, looked up): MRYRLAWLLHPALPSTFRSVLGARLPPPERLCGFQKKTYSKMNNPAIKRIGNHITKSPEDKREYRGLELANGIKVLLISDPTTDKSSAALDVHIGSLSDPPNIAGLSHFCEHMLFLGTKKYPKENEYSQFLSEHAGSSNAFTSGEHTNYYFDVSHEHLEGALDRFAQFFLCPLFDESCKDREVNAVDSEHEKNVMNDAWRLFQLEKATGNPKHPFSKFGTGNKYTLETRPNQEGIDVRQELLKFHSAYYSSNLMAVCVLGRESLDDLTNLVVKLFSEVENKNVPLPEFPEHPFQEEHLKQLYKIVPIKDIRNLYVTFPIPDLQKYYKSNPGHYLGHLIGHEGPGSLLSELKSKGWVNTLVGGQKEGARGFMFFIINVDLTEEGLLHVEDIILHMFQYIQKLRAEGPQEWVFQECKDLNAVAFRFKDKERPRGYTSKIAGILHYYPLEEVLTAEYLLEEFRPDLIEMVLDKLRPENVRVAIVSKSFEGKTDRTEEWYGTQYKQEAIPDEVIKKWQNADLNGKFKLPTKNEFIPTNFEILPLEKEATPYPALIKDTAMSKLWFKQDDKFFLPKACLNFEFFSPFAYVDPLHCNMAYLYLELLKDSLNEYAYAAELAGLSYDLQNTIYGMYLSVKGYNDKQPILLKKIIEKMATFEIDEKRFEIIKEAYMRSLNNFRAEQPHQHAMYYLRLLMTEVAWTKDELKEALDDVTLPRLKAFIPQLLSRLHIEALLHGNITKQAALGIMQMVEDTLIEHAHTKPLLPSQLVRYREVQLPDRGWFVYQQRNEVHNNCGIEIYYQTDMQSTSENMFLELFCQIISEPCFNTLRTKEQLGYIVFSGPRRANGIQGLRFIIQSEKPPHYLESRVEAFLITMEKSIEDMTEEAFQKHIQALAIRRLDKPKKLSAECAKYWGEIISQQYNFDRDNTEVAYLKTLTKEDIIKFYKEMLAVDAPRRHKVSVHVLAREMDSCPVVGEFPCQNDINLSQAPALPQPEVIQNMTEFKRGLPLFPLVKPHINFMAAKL
IDE inh = inhibitors of human insulin-degrading enzyme in cells. P14735. HEK cells, FAbetaB cleavage, fluorescence polarization. inhibition, % at 5.59 µM. 320,000 tested, 0.41% active;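 active = percent inhibition above the average of all tested compounds plus 3 SD, set per screening campaign, cut at about 16% in these data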;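 also: IDE supplied by intact live HEK cells; FP after avidin binding of uncleaved biotin substrate so inhibition keeps polarization high; 0% = DMSO wells and 100% = 60 µM reference IDE inhibitor Ii1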
Rpn11 inh = Rpn11 (human) deubiquitinase inhibition. inhibition, % at 20 µM. human 26S proteasome, Ub4-pepOG fluorescence polarization; 20S core pre-blocked with epoxomicin. O00487. 360,000 tested, 0.59% active;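 active = inhibition at 20 µM, scaled to each plate's controls, above about 33%, limit read from the data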
* = called active by the depositor; ? = inconclusive; nt = no result given.

SMILES	Rin1 Abl inh	Calb FLC	TPT1 inhibitor	IDE cell activ	IDE inh	Rpn11 inh
COCCNC(=O)CN(Cc1ccccc1)C(=O)CCC(=O)Nc1nccs1	-1	-6	-1	1	7	6
O=C1C=CC(=O)c2c(O)c(CO)c(CO)c(O)c21	20*	nt	nt	3	nt	-72
O=C(CCS(=O)(=O)c1ccc(Cl)cc1)Nc1nc(-c2ccncc2)cs1	-4	85*	1	2	-2	-8
Cc1ccccc1-c1ccnc2[nH]n(-c3ccccc3)c(=O)c12	-3	79*	-3	0	2	0
Cc1ccccc1C(=O)Nc1nnc(-c2ccc(F)cc2)o1	-1	89*	-1	0	5	-2
CC(C)(C)N1C(=O)Cc2c1nc(N)c1c(N)nc(N3CCCCC3CO)c(C#N)c21 (configuration not stated)	20*	1	2	1	6	12
CN(C)CCCn1c2c(c(SCC(=O)Nc3ccc4c(c3)OCCO4)nc1=O)CCCC2	-4	nt	nt	nt	nt	1
NC(N)=N/N=C/c1ccc(OCc2ccc(Cl)cc2)cc1	0	111*	1	14	-1	4
N#Cc1c(NC(=O)c2nc3ncccn3n2)sc2c1CCCCC2	-1	95*	-1	4	-1	-1
O=C1NC(=S)S/C1=C\c1ccc(SCc2ccco2)o1	12*	nt	90*	-7	-6	182*
Nc1cc(=O)nc2cn[nH]n12	5	nt	nt	nt	nt	-4
COc1ccc(C(=O)NN/C(C)=C/C(=O)C(F)(F)C(F)(F)C(F)(F)F)cc1	-1	94*	-1	3	-1	-2
O=C(O)CCCN1C(=O)/C(=C/c2ccncc2)SC1=S	0	34	0	0	1	7
CCCCn1c(SCC(=O)c2ccc(O)c(O)c2)nc2ccsc2c1=O	-1	107*	4	2	-3	3
CCCOc1ccc(C(=O)NNC(=S)NC(C)=O)cc1	3	102*	0	1	0	-4
O=C(O)/C=C/c1ccc(S(=O)(=O)Nc2ccc(C(=O)NCC(=O)O)cc2)cc1	3	50*	0	3	5	0
COc1ccc(C)cc1Nc1n[n+](-c2ccccc2)c(-c2ccc(NC(C)=O)cc2)s1	-5	-6	6	-4	1	17
Nc1c(S(=O)(=O)c2ccccc2)c2nc3ccccc3nc2n1CCN1CCOCC1	-2	88*	-2	2	-1	1
C#CCOCCOCCOCCNc1nc(N2CCN(C(=O)CCCCCCCCCCNC(=O)Cn3cc(CCCCCN)nn3)CC2)nc(N2CCN(C(=O)CCCCCCCCCCNC(=O)[C@@H]([C@H](C)O)n3cc(C)nn3)CC2)n1	11*	nt	-1	25*	-3	-4
CCCCCCCCCCCCCCCC[n+]1ccc(/C=N/O)cc1	-4	nt	1	6	5	66*
Cc1ccc(C(=O)Nc2cccc(-c3cn4ccccc4n3)c2)cc1	4	94*	-1	-1	7	0
O=c1cc(CSc2ccc(Cl)cc2)nc(-c2ccccc2)[nH]1	1	1	-3	nt	-1	-2
CCC[C@@H](O)c1cc2cc(OC)c(OC)cc2c(=O)o1	5	nt	nt	4	-1	3
CCc1cccc(CC)c1NC(=O)/C(C#N)=C/c1ccccc1C(F)(F)F	-1	-4	-1	1	1	0
COc1ccc2c(c1)[C@H]1[C@H](CO2)[C@H](c2ccccc2)[C@]2(C)C(=O)N[C@@H](C)C(=O)N12	nt	nt	nt	nt	2	nt
SMILES	Rin1 Abl inh	Calb FLC	TPT1 inhibitor	IDE cell activ	IDE inh	Rpn11 inh
O=C(C[n+]1ccccc1)N/N=C/c1cccs1	2	95*	2	3	0	-11
CCNC(=O)C1(C)CCCN1Cc1cccc(C(F)(F)F)c1 (configuration not stated)	2	nt	nt	nt	nt	-5
CC(=O)NC(c1ccc(C)cc1)c1cc([N+](=O)[O-])c2cccnc2c1O (configuration not stated)	6	109*	1	-5	6	31
CC(C)OP(=O)(c1ccc(N(C)C)cc1)C(O)c1ccccc1 (configuration not stated)	-6	98*	1	1	-4	-1
CC(=O)Nc1ccc(S(=O)(=O)NCCc2ccccn2)cc1	0	-24	0	18*	1	nt
COc1ccccc1NC(c1cccnc1)c1ccc2cccnc2c1O (configuration not stated)	1	82*	-4	1	-3	20
COc1ccc2[nH]c(=O)c(CN(C3CCCCC3)C(c3nnnn3Cc3ccco3)C(C)C)cc2c1 (configuration not stated)	0	-2	57*	1	1	nt
Fc1cccc(-n2cc(-c3ccccc3)c3c(=S)nc[nH]c32)c1	-4	101*	0	-9	6	-6
CNC[C@H](Cc1ccccc1)NC[C@@H](Cc1cccc2ccccc12)NCCc1ccc(C)cc1	2	111*	0	18*	-3	-7
O=C(Nc1cc(F)ccc1F)c1ccc(-n2cncn2)c([N+](=O)[O-])c1	3	29	-3	0	5	-2
CC1(C(=O)NS(=O)(=O)c2ccccc2Cl)CCN1C(=O)CC1CC1 (configuration not stated)	-3	nt	nt	nt	nt	2
Cc1nnc(NC(=O)c2ccc(S(=O)(=O)N(C)Cc3ccccc3)cc2)o1	3	87*	2	3	-4	-11
C=CCc1c(C)c(C#N)c2nc3ccccc3n2c1NCCN(C)C	-7	91*	-2	-3	1	1
COCCNC(=O)C1(C)CCN(C(=O)/C=C/c2ccccc2)C1 (configuration not stated)	2	nt	nt	nt	nt	-8
CC(=O)OCCN1C(=O)c2cccc3cc([N+](=O)[O-])cc(c23)C1=O	nt	9	-11	nt	-2	nt
Cc1nc2ccccn2c1C(=O)N/N=C/c1ccc([N+](=O)[O-])o1	1	100*	-2	4	-2	-17
C[C@H](CO)N1C[C@H](C)[C@@H](CN(C)C(=O)Nc2ccccc2)Oc2ccc(NS(=O)(=O)c3cn(C)cn3)cc2C1=O	5	nt	nt	5	0	-4
O=C(NC1CC1)c1cccc(S(=O)(=O)N2CCOCC2)c1	-1	nt	nt	2	-3	2
CN(C)c1ccc(NC(=O)c2cn(-c3ccccc3)nc2-c2cccs2)cc1	-1	13	0	6	-1	-3
COc1ccc(/C=N/NC(=O)c2ccc3c(c2)OCO3)c(C(=O)O)c1OC	3	-3	1	6	4	-8
Cc1c(O)cc2n(c1=O)-c1ccc(Cl)cc1C2(C)C	1	109*	-2	4	0	5
O=C1C2C3C=CC([C@@H]2C(=O)N1Cc1cccnc1)C31CC1 (some centres not stated)	1	1	-3	-2	-6	0

From PubChem BioAssay
